# Assay results reported in PubChem BioAssay (NCATS).
# Results filed as inconclusive are left out. Values without a mark were called inactive. Active and inactive are the calls of the source. Calls follow the shape of the dose curve; as a rule, active = well fitted inhibition curve with a large enough effect; inconclusive = small, poorly fitted or top-dose-only effect; inactive = flat fitted curve, though single readings scatter.
# Tested on: CRL-7250
# Test: Cytotoxic Profiling of Annotated Libraries Using Quantitative High-Throughput Screening (AID 1296008); also: nearly all actives have a fitted effect of over 60% in size
# Details: Five cell lines viability, CellTiter-Glo ATP luminescence, 48-72 h; max response: stronger effect = lower value
# Summary of the method: (§1)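 Cytotoxicity was measured as CellTiter-Glo ATP luminescence, read after 10 min at room temperature. Compound treatment of the cells lasted 48 or 72 hr at 37 degrees Celsius in a qHTS format.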
# % is scaled to controls: 0 for no effect and ±100 for the full control effect; potency is read from the fitted curve at half-maximal effect.
Compound,max response [%],Potency
O=C1C[C@]23C=CCN4CCC5c6cc7c(cc6N1[C@@]5(CC2)C43)OCO7 (some centres undefined),-12,–
CN(CC1COCCO1)S(=O)(=O)Nc1ccc2ccc3ncc(-c4cnn(C)c4)cc3c(=O)c2c1 (centres undefined),–,5.8 µM (active)
CS(=O)(=O)Nc1ccc2oc3c(OC(F)F)ccc(C(=O)Nc4c(Cl)cncc4Cl)c3c2c1,-13.5,–
CCn1c(=O)c(-c2ccc(Cl)cc2Cl)cc2cnc(Nc3ccc(N4CCNCC4)c(F)c3)nc21,–,1.16 µM (active)
COc1ccccc1N1CCN(c2ncnc3n[nH]c(Br)c23)CC1,-14.5,–
CCS(=O)c1nc(-c2cccc(OCc3ccccc3)c2)cc(C(F)(F)F)n1 (centres undefined),1.1,–
Cn1cc(-c2ccc3c(c2)CCN3C(=O)Cc2cccc(C(F)(F)F)c2)c2c(N)ncnc21,–,16.4 µM (active)
NC(=O)N1CCC(CC(=O)N2CCC(C3c4ncc(Br)cc4CCc4cc(Cl)cc(Br)c43)CC2)CC1 (centres undefined),-10.9,–
CC(C)c1ccc(NC(=O)c2cccs2)c(-c2nc3ccccc3[nH]c2=O)c1,4.02,–
Cc1cc(F)ccc1[C@H]1C[C@@H](N2CCN3C(=O)CC[C@H]3C2)CCN1C(=O)N(C)[C@H](C)c1cc(C(F)(F)F)cc(C(F)(F)F)c1,2.7,–
CC(C)n1nc(C#Cc2ccccc2)c2c(N)ncnc21,–,16.4 µM (active)

# Tested on: HEK293
# Test: as above
# Details: Five cell lines viability, CellTiter-Glo ATP luminescence, 48-72 h; max response: stronger effect = lower value
# Summary of the method: as §1
row,Compound,Potency
1,Cn1ncc(Cl)c1-c1cc(C(=O)N[C@H](CN)Cc2ccc(F)c(F)c2)oc1Cl,0.366 µM (active)
2,C=CC(=O)N1CCN(C(=O)CNc2cc(-c3ccccc3Cl)c(Cl)cc2OC)CC1,18.4 µM (active)
3,C/C1=C\CCC2=CC(OC2=O)C(C)(C)/C=C/C1=O (centres undefined),6.51 µM (active)
4,C=C1C(=O)OC2C(OC(=O)C=C(C)C)C(C)=C3C(=O)C=C(C)C3C(O)C12 (centres undefined),6.4 µM (active)
5,C=CS(=O)(=O)NC1CCN(C(=O)CNc2cc(I)c(Cl)cc2OC)CC1,8.2 µM (active)
6,CCCc1cc(C)[nH]c(=O)c1CNC(=O)c1cc(-c2ccnc(N3CCN(C)CC3)c2)cc2c1cnn2C(C)C,8.2 µM (active)
7,C=C1C(=O)OC2/C=C(\COC(C)=O)CC/C=C(\C=O)CC(OC(=O)C(C)CC)C12 (centres undefined),3.55 µM (active)
8,CC(OC1OCCN(Cc2n[nH]c(=O)[nH]2)C1c1ccc(F)cc1)c1cc(C(F)(F)F)cc(C(F)(F)F)c1 (centres undefined),11.6 µM (active)
9,CCN1CCN(Cc2ccc(C(=O)Nc3ccc(C)c(Oc4ccc5c(c4)CC(=O)N5)c3)cc2C(F)(F)F)CC1,13 µM (active)
10,O=C(Nc1ccc2[nH]nc(-c3ccncc3)c2c1)[C@@H]1CCN(CC(=O)N2CCN(c3ccc(-c4ncccn4)cc3)CC2)C1,10.3 µM (active)
11,C/C=C(/C)C(=O)O[C@H]1C=C(CO)C(=O)[C@H](OC(=O)/C(C)=C/CO)[C@H]1C(C)C,3.6 µM (active)
12,C=C1C(=O)O[C@@H]2C[C@@]3(C)CCCC(=C)[C@]3(O)C[C@H]12,13 µM (active)
13,Cc1cc(F)c(C(=O)Nc2cccc(-c3nncn3C(C)C)n2)cc1-n1cnc(C2CC2)c1,10 µM (active)
14,N#C/C(=C1\Nc2ccccc2S1)c1ccnc(NCCc2cccnc2)n1,7.31 µM (active)
15,CC1CCCC(O)CC(=O)c2c(O)cc(O)cc2CC(=O)O1 (centres undefined),8.05 µM (active)
16,Cc1cc2occ(CN(C)CCN(C)Cc3cn(-c4cccc(C(F)(F)F)c4)c4ccccc34)c(=O)c2cc1C,8.2 µM (active)
17,CNc1ccc([N+](=O)[O-])c(Nc2ccc3[nH]ncc3c2)n1,18.4 µM (active)
18,C[C@H]1[C@H](/C=C/c2ccc(-c3ccccc3C#N)cn2)[C@@H]2[C@@H](C)OC(=O)[C@@H]2C[C@@H]1C,13 µM (active)
19,COc1ccc(CNc2nc(N(CCO)CCO)nc3c2ncn3C(C)C)cc1,4.61 µM (active)
20,CC1(C)CC[C@]23CO[C@@]4(CCC5[C@@]6(C)CC[C@H](O[C@@H]7OC[C@H](O[C@@H]8O[C@H](CO)[C@@H](O)[C@H](O)[C@H]8O[C@@H]8OC[C@@H](O)[C@H](O)[C@H]8O)[C@H](O)[C@H]7O[C@@H]7O[C@H](CO)[C@@H](O)[C@H](O)[C@H]7O)[C@@](C)(CO)C6CC[C@@]5(C)[C@]4(C)C[C@H]2O)[C@@H]3C1 (some centres undefined),3.48 µM (active)
21,Nc1nc(Nc2ccc3c(c2)CCC(N2CCCC2)CC3)nn1-c1cc2c(nn1)-c1ccccc1CCC2 (centres undefined),8.2 µM (active)
22,CC(=O)OC1[C@H]2[C@@H](C[C@@H](C)[C@@H]3C=CC(=O)[C@@]13C)OC(=O)[C@@H]2C (some centres undefined),16.4 µM (active)
23,N#Cc1cc(CN2CCC(Nc3ncnc4sc(Cl)cc34)CC2)ccc1F,14.6 µM (active)
24,CCC(C(C)O)n1ncn(-c2ccc(N3CCN(c4ccc(OCC5COC(Cn6cncn6)(c6ccc(F)cc6F)C5)cc4)CC3)cc2)c1=O (centres undefined),5.8 µM (active)
25,Nc1cccc(CNC(=O)c2ccc(Oc3ccc(OCc4cccc(F)c4)cc3)nc2)c1,11.6 µM (active)
26,C/C=C(\C)C(=O)O[C@H]1C=C(CO)C(=O)[C@H](OC(C)=O)[C@H]1C(C)C,8.05 µM (active)
27,C[C@H](Oc1cc(-c2cnn(C3CCNCC3)c2)cnc1N)c1c(Cl)ccc(F)c1Cl,9.2 µM (active)
28,COc1cc2c(NC3CCN(C(C)C)CC3)nc(N3CCC(F)(F)CC3)nc2cc1OCCCN1CCCC1,8.2 µM (active)
